Laboratory results taken from PubChem BioAssay AID1259310 (The Scripps Research Institute Molecular Screening Center, 2017).
Screen size: about 650,000 compounds; about 850 (0.13%) were called active. Only a selection was taken, and actives are over-represented in it overall. Values without a mark were called inactive. No stated cut-off is given here; in the data, active means normalized activity above about 1.9%; inactive means the rest.

biological target: F-box/WD repeat-containing protein 7 (Homo sapiens) (UniProt Q969H0); assay: FBW7 E3 ligase activators, primary screen, biochemical, AlphaScreen, human (AID 1259310); settings: AlphaScreen FBW7–phospho-cyclin E peptide binding, activator screen; at 26.1 µM; active compounds read high;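 further: purified mutant Fbw7 with reduced substrate affinity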
Sequence (Q969H0 whole entry, looked up): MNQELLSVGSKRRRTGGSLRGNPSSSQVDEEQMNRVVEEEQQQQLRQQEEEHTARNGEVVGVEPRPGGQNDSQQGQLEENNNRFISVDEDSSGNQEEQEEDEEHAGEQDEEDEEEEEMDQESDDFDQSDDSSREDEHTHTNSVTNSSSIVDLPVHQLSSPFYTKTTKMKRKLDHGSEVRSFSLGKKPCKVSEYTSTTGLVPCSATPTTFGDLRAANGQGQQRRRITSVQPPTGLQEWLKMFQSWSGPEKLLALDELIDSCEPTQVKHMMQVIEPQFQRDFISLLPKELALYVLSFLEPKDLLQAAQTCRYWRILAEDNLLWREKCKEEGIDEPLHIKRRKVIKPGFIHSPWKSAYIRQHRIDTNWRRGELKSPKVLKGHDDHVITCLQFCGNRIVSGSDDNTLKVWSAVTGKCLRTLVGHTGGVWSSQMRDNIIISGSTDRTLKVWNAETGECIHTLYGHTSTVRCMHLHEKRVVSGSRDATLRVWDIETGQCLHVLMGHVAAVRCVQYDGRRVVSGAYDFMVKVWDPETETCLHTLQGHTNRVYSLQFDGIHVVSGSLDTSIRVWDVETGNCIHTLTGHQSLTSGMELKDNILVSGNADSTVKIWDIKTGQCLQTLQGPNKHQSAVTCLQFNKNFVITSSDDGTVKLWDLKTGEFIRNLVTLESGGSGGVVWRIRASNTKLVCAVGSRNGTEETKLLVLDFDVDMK

Row | Compound | normalized activity (activation)
1 | COc1ccc(CC(=O)NNC(=O)c2ccccc2Cl)cc1 | -0.11%
2 | COc1ccc(C2Nc3cccc4cccc(c34)N2)c(OC)c1OC | 0.39%
3 | CCc1c(C)c(C#N)c2nc3ccccc3n2c1-n1ccnc1 | 2.07% (active)
4 | COc1ccc(NC(=S)C(=O)Nc2ccccc2)cc1 | 0.08%
5 | COc1cccc(-c2nc(C3CCCN(C(=O)CC(C)CC(=O)O)C3)n3ccccc23)c1 (stereo unspecified) | 0.94%
6 | Cc1noc(C)c1-c1nc(N)c2ncn(-c3ccccc3)c2n1 | -0.05%
7 | CCN(CC)C(=O)Cn1ncn2c(cc3ccsc32)c1=O | -0.03%
8 | COC(=O)CNC(=O)CNS(=O)(=O)c1ccccc1[N+](=O)[O-] | 0.14%
9 | COc1cccc(NC(=O)Nc2cc(OC)cc(OC)c2)c1 | -0.06%
10 | COc1cccc(C(=O)N2CCN(C(=O)c3cccc(OC)c3)CC2)c1 | 0%
11 | Fc1ccc(Nc2nc(NCC3CCCO3)c3ccccc3n2)cc1 (stereo unspecified) | -0.11%
12 | COc1ccc(C(c2nnnn2C(C)(C)C)N2CCN(c3ccccc3)CC2)cc1 (stereo unspecified) | 0.3%
13 | COc1cccc(C(=O)N2CCc3ccccc32)c1 | 0.05%
14 | COc1ccc(OC)c(NS(=O)(=O)c2ccc(NC(=O)COc3ccccc3)cc2)c1 | -0.06%
15 | O=C1NC(=O)N(c2ccc(Br)cc2)C(=O)/C1=C\C=C\c1ccco1 | -0.18%
16 | CC(=O)Nc1ccc(Nc2nc(Nc3ccncn3)nc3nc[nH]c23)cc1 | 0.11%
17 | C[C@@H](c1ccccc1)n1c(=O)[nH]c2ncc(-c3ccc(C(=O)N4CCN(C)CC4)cc3)nc21 | -0.33%
18 | CC(=O)c1ccc(N2C(=O)C3C(C2=O)C2(C)c4ccccc4C3(C)c3ccccc32)cc1 (stereo unspecified) | -0.19%
19 | COc1ccc(-c2cc(NCCOc3ccccc3)nc(N)n2)cc1 | 0.12%
20 | COc1ccc(C2CC(c3cccs3)=NN2c2ccccc2)cc1 (stereo unspecified) | 8.78% (active)
21 | CCC(C)(C(=O)Nc1ccc2c(c1)OCCO2)N(Cc1ccco1)C(=O)c1ccccc1O (stereo unspecified) | -0.01%

Row | Compound | normalized activity (activation)
22 | Cc1cc(C(=O)NCc2nnc3n2CCN(Cc2ccccc2)CC3)c(C)o1 | -0.06%
23 | Cc1c(CCC#N)c(-n2ccnc2)n2c(nc3ccccc32)c1C#N | -0.21%
24 | NC(=O)c1ccccc1NC(=S)NC(=O)/C=C/c1cccc([N+](=O)[O-])c1 | 0.01%
25 | CC1(C)N=C(SCC(=O)Nc2ccc(Br)cc2)C(c2ccccc2)=N1 | 2.4% (active)
26 | CC[N+](C)(CC)CCNC(=O)c1c(O)c2ccccc2[nH]c1=O | 0.07%
27 | CCC(c1nnnn1CCC(C)C)N1CCN(C(=O)c2ccco2)CC1 (stereo unspecified) | 2.16% (active)
28 | COc1cc(CNc2nccn3c(-c4ccc(F)cc4)cnc23)cc(OC)c1OC | 1.85% (active)
29 | COc1nc(N=C(N)N)nc2c(C)cccc12 | -0.06%
30 | CC(=O)N(Cc1cc2cc(C)cc(C)c2[nH]c1=O)CC1CCCO1 (stereo unspecified) | 0.12%
31 | Cc1ccccc1CNC(=O)c1ccccc1I | 0.92%
32 | O=C(Nc1ccc(I)cc1)OCCCc1ccccc1 | 0.21%
33 | CN(C)CCNC(=O)c1ccc(-c2cnc3c(NCc4ccc(F)cc4)nccn23)cc1 | -0.01%
34 | COc1cc(Nc2nc(-c3c(C)noc3C)nc3c2ncn3C2CCCCC2)cc(OC)c1OC | -0.17%
35 | CC(C)CNC(=O)c1ccccc1I | 1.93% (active)
36 | COc1c(Cl)cc(Cl)cc1C(=O)Nc1ccccc1[N+](=O)[O-] | -0.17%
37 | O=c1[nH]c(C2COc3ccc(F)cc3C2)nc2ccc(-c3cn[nH]c3)cc12 (stereo unspecified) | -0.05%
38 | C#CCN(C)C(=O)c1c(C(F)(F)F)nc2c(OC)cccn12 | 1.94% (active)
39 | Fc1ccc(C2CC(c3cccs3)=NN2c2nc(-c3ccccc3)cs2)cc1 (stereo unspecified) | -0.01%
40 | Cc1ccc2nc(NC(=O)c3cc(-c4ccc(Cl)s4)nc4ccccc34)sc2c1 | -0.02%
41 | CCn1c(N2CCC(C(=O)NC3CCCCC3)CC2)nc2ccccc21 | 0.16%
42 | c1cncc(-c2ncc(-c3ccncn3)c(-c3cccnc3)n2)c1 | 0.02%

Row | Compound | normalized activity (activation)
43 | CN(C)CCCNc1ncc2c(n1)c(=O)c(C#N)c1[nH]c3ccccc3c(=O)n12 | -0.01%
44 | COc1ccccc1NS(=O)(=O)c1cccc(NC(=O)c2cc(=O)[nH]c(=O)[nH]2)c1 | -0.11%
45 | COc1cccc(NC(=O)CSc2ccc(Br)cc2)c1 | 0.07%
46 | Cc1cccc(C)c1NC(=O)C(=O)NCCCO | 0.01%
47 | Cc1ccc2[nH]cc(C(=O)c3ccccc3)c(=O)c2c1 | 0.18%
48 | C#CCN1C(=O)C(O)(CC(=O)c2ccc(OC)c([N+](=O)[O-])c2)c2ccccc21 (stereo unspecified) | 0.12%
49 | O=S(=O)(NC1CCCCC1Sc1ncn[nH]1)c1ccc(Cl)cc1 (stereo unspecified) | 0%
50 | CN(C)c1ccccc1C(=O)c1ccccc1 | 2.06% (active)
51 | COc1cccc(NC(=O)Nc2ccc(-c3cn4c(C)c(C)nnc4n3)cc2)c1 | 1.87% (active)
52 | COc1cccc(-c2nc(-c3ccccc3)c(-c3ccccc3)[nH]2)c1O | -0.07%
53 | CSCCNC(=O)CCc1nnc(C2(c3ccc(Cl)cc3)CCC2)o1 | 0.03%
54 | O=C1C(=O)N(c2nc3ccccc3s2)C(c2ccc(O)cc2)/C1=C(\O)c1ccc(Cl)cc1 (stereo unspecified) | -0.15%
55 | COc1cccc(OC)c1C(=O)OCC(=O)NC1CCCCC1C (stereo unspecified) | -0.19%
56 | c1cnc(Sc2nnc3ccccn23)nc1 | 0.1%
57 | O=C(NCCc1cccnc1)c1ccc2c(c1)CC(c1nc3ccc(-c4cn[nH]c4)cc3c(=O)[nH]1)CO2 (stereo unspecified) | 3.03% (active)
58 | CCOC(=O)CC(C(C)C)N(Cc1ccc(F)cc1)C(=S)Nc1cccc(C)c1 (stereo unspecified) | 0.07%
59 | COc1ccc(/C=N/Nc2nc3nonc3nc2Nc2cccc(C)c2)cc1OC | -0.17%
60 | O=C(CSC1=NS(=O)(=O)c2ccccc21)Nc1ccc(Br)cc1 | -0.05%
61 | O=C(CN1C(=O)c2cccc([N+](=O)[O-])c2C1=O)OCC(=O)c1ccc(Cl)cc1 | -0.01%
